# Laboratory results published in the supplement of paper PMC5919970.
# Structures can show the parent of a compound that is named as a salt. Whole data set: some 2,000 compounds, median “fractional viability relative to vehicle” near 0.92, cut for the lowest 2% near 0.11. What follows is part of a selection rich in the lowest values, with near analogues and random picks from the rest.
# System: TYKNU
# Assay: fractional viability relative to vehicle; TYKNU is a high-grade serous ovarian cancer line; higher = less growth inhibition
# Settings: 72 h, genotype: OPA1 knockout (sgOPA1 #2)
# Method in brief: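 TYKNU control cells or lentiCRISPRv2 knockout derivatives were seeded at 500 cells per well into drug-stamped 384-well plates holding a ~2100-compound library at 2 or 10 μM, in duplicate. Cells were grown at 37 °C in 5% CO2 in RPMI 1640 with 10% FBS, and drug treatment lasted 72 h. Viability was read by Cell Titer Glo luminescence. Duplicate treatment wells were averaged and normalised to duplicate control wells from the same plate position.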
Structure (SMILES),fractional viability (2uM),fractional viability (10uM)
O=C(O)C(Cc1c[nH]c2ccccc12)N1C(=O)c2ccccc2C1=O (stereo unspecified),0.905,0.771
Cc1cc(C)nc(SCC(=O)Nc2ncc(Cc3cccc4ccccc34)s2)n1,0.904,0.931
Cc1nc2c(O)cccc2c(=O)[nH]1,0.925,0.903
COc1cccc2c1C(=O)c1c(O)c3c(c(O)c1C2=O)C[C@@](O)(C(=O)CO)C[C@@H]3O[C@H]1C[C@H](N)[C@H](O)[C@H](C)O1 [Doxorubicin (Adriamycin)],0.738,0.726
CC1(C)S[C@@H]2[C@H](NC(=O)[C@H](NC(=O)N3CCN(S(C)(=O)=O)C3=O)c3ccccc3)C(=O)N2[C@H]1C(=O)O [Mezlocillin Sodium],0.892,0.979
CC(C)c1nc(N(C)S(C)(=O)=O)nc(-c2ccc(F)cc2)c1/C=C/[C@@H](O)C[C@@H](O)CC(=O)O [Rosuvastatin Calcium],1.06,1.07
COc1ccc(CCC(=O)Nc2nc3ccc(Cl)cc3s2)cc1OC,0.989,1.04
COc1cc2/c(=N/c3ccc(Br)cc3F)nc[nH]c2cc1OCC1CCN(C)CC1 [Vandetanib (ZD6474)],1.31,0.638
Cc1nc(N(C)C(=O)Cc2ccc(-c3ccccn3)cc2)sc1S(N)(=O)=O [Pritelivir (BAY 57-1293)],0.924,0.791
CNc1cc(-c2cccc(Cl)c2Cl)nc(N)n1,0.476,0.368
C=C1[C@H](CO)[C@@H](O)C[C@@H]1n1cnc2c(=O)[nH]c(N)nc21 [Entecavir Hydrate],1.01,0.935
CCOC(=O)c1[nH]c2cc(Cl)ccc2c1C(C(=O)NC(C)(C)C)N(C=O)Cc1ccc(Cl)cc1 (stereo unspecified),0.864,0.464
Cc1ccc(Nc2nccc(N(C)c3ccc4c(C)n(C)nc4c3)n2)cc1S(N)(=O)=O [Pazopanib],1.14,0.605
Clc1ccc(C(Cn2ccnc2)OCc2ccc(Sc3ccccc3)cc2)c(Cl)c1 (stereo unspecified) [Fenticonazole Nitrate],0.933,0.911
C[C@H](Nc1ncnc2[nH]cnc12)c1cc2ccc(F)cc2nc1-c1ccccn1,0.879,0.836
CCCCC(F)(F)[C@@]1(O)CC[C@H]2[C@@H](CC(=O)[C@@H]2CCCCCCC(=O)O)O1 [Lubiprostone],0.935,1.03
O=C(O)CCC(=O)Nc1ccc(Br)cn1 [Bikinin],0.818,0.759
Cc1cc(C)nc(NS(=O)(=O)c2ccc(NC(=S)NC(=O)COc3ccc(Br)cc3Cl)cc2)n1,0.956,0.803
CCCCCCCCc1ccc(CCC(N)(CO)CO)cc1 [Fingolimod (FTY720) HCl],1.08,0.0752
O=C(c1cc(Cc2n[nH]c(=O)c3ccccc23)ccc1F)N1CCN(C(=O)C2CC2)CC1,1.03,0.936
COc1ccc(-c2ccc3ncc4c(c3c2)n(-c2ccc(N3CCNCC3)c(C(F)(F)F)c2)c(=O)n4C)cn1,0.111,0.0546
CCn1c(-c2nonc2N)nc2c(C#CC(C)(C)O)ncc(OC[C@H]3CCCNC3)c21,1.01,0.698
CC(C)Nc1cc(-c2c[nH]c(C(=O)N[C@H](CO)c3cccc(Cl)c3)c2)c(Cl)cn1,0.453,0.36

Structure (SMILES),fractional viability (2uM),fractional viability (10uM)
O=C(O)CCCN1CCC(O[C@@H](c2ccc(Cl)cc2)c2ccccn2)CC1 [Bepotastine Besilate],1.14,0.923
CC(=O)Nc1cccc2c1c(Sc1ccc(Cl)cc1)c(C)n2CC(=O)O,0.976,0.913
COCC(=O)NC/C=C/c1ccc2ncnc(Nc3ccc(Oc4ccc(C)nc4)c(C)c3)c2c1,1.29,1.17
Cc1ccc([N+](=O)[O-])cc1S(=O)(=O)N(C)/N=C/c1cnc2ccc(Br)cn12,0.428,0.422
CC(C)n1cnc2c(NCCc3ccc(O)cc3)nc(-c3csc4ccccc34)nc21 [StemRegenin 1 (SR1)],1.1,0.769
Cc1cc(Nc2ccc(NC(=O)c3ccc(Nc4ccnc5ccccc45)cc3)cc2)nc(N)n1,0.043,0.0318
COC(=O)c1ccc2c(c1)NC(=O)/C2=C(\Nc1ccc(N(C)C(=O)CN2CCN(C)CC2)cc1)c1ccccc1 [Nintedanib (BIBF 1120)],1.32,0.372
CCC1C/C(=C\c2cccnc2)C(=O)/C(=C/c2cccnc2)C1 (stereo unspecified),0.442,0.189
O=C(O)CCNC(=O)c1ccccc1 [Betamipron],1.14,0.982
c1ccc(Cn2c(-c3ccc(OC[C@H](C4CCNCC4)n4c(-c5ccccc5)nc5ccccc54)cc3)nc3ccccc32)cc1 [Deltarasin],1.14,0.0644
Cc1cc([N+](=O)[O-])ccc1NS(=O)(=O)c1cc(Cl)ccc1Cl,0.656,0.476
Clc1ccc(NN=C(c2ccccc2)c2ccccn2)nc1,0.229,0.0582
CC(C)[C@H](N)C(=O)OCC(CO)OCn1cnc2c(=O)[nH]c(N)nc21 (stereo partly drawn) [Valganciclovir HCl],0.846,0.832
C[C@H]1O[C@@H](O[C@H]2[C@@H](O)C[C@H](O[C@H]3[C@@H](O)C[C@H](O[C@H]4CC[C@@]5(C)[C@H](CC[C@@H]6[C@@H]5C[C@@H](O)[C@]5(C)[C@@H](C7=CC(=O)OC7)CC[C@]65O)C4)O[C@@H]3C)O[C@@H]2C)C[C@H](O)[C@@H]1O [Digoxin],0.141,0.0738
COc1cc(-c2cc(-c3ccc(N4CCNCC4)cc3)cnc2C)cc(OC)c1OC,0.878,0.835
COc1ccc(C[C@H](NC(=O)[C@H](C)NC(=O)CN2CCOCC2)C(=O)N[C@@H](Cc2ccccc2)C(=O)[C@@]2(C)CO2)cc1,0.149,0.144
OCCn1cc(-c2cnc3nnn(Cc4ccc5ncccc5c4)c3n2)cn1,1.09,1.14
CN(C)C(=O)c1ccc(S(=O)(=O)c2ccc(NC(=O)[C@@](C)(O)C(F)(F)F)c(Cl)c2)cc1,0.83,0.753
C=CC(=O)Nc1cccc(C)c1Nc1ncc2cc(-c3c(Cl)c(OC)cc(OC)c3Cl)ccc2n1,0.676,0.37
CO[C@@H](C(=O)N1Cc2[nH]nc(NC(=O)c3ccc(N4CCN(C)CC4)cc3)c2C1)c1ccccc1,0.964,0.815
Cc1nn(-c2ccccc2)c(C)c1C=NN1CCN(Cc2ccccc2)CC1,0.946,0.905
CN(C)C(=S)NN=C(c1ccccn1)c1ccccn1,0.572,0.755
CCS(=O)(=O)N1CCN(c2ccc(Nc3ncc(C(N)=O)c(NC4CC4)n3)cc2)CC1,0.781,0.496

Structure (SMILES),fractional viability (2uM),fractional viability (10uM)
Cc1cc(C)cc(C(=O)NOCCCCCC(=O)NO)c1,0.355,0.188
O=C(NCc1ccncc1)C12CC3CC(C1)CC(c1ccc(Cl)cc1)(C3)C2,1.06,0.861
CCCCCCCCCCCCc1ccc(S(=O)(=O)Nc2nncs2)cc1,1.06,1.05
CN1CCCN(C(=O)c2cccc(-c3ccc(/C=C4/C(=O)Nc5ccc(Cl)cc54)o3)c2)CC1,0.132,0.0251
O=C(O)C1=C[C@@H](O)[C@@H](O)[C@H](O)C1 [Shikimic Acid],1.04,0.875
CCCCCOc1ccc(-c2ccc(-c3ccc(C(=O)N[C@H]4C[C@@H](O)[C@@H](O)NC(=O)[C@@H]5[C@@H](O)[C@@H](C)CN5C(=O)[C@H]([C@@H](C)O)NC(=O)[C@H]([C@H](O)[C@@H](O)c5ccc(O)cc5)NC(=O)[C@@H]5C[C@@H](O)CN5C(=O)[C@H]([C@@H](C)O)NC4=O)cc3)cc2)cc1,1.02,0.857
COc1cc2ncnc(Nc3ccc(O)c(Br)c3)c2cc1OC,1.37,1.19
Nc1cccc2c1CN(C1CCC(=O)NC1=O)C2=O (stereo unspecified) [Lenalidomide (CC-5013)],1.14,1.02
COc1ccc(-c2nc(N3CCOCC3)c3sc(CN(C)c4ncc(C(=O)NO)cn4)cc3n2)cn1,0.118,0.115
O=C(O)c1ccccc1C(=O)Nc1ccc(-c2ccccc2)cc1 [Kartogenin],0.838,0.747
COCCOc1nc(-c2ccc(Cl)c(Cl)c2)n(-c2ccc(NC(=O)CCl)cc2)n1 [MI-2 (MALT1 inhibitor)],1,0.952
COc1ncc(-c2ccc3nccc(-c4ccnnc4)c3c2)cc1NS(=O)(=O)c1ccc(F)cc1F,0.354,0.0636
CC1(C)CC(=O)c2c(C(F)(F)F)nn(-c3ccc(C(N)=O)c(N[C@H]4CC[C@H](O)CC4)c3)c2C1,0.668,0.574
CCOC(=O)c1ccc(NC2CCCCC2)c(N)c1 [Ferrostatin-1 (Fer-1)],1.03,0.934
O=[N+]([O-])c1cn2c(n1)OC[C@@H](OCc1ccc(OC(F)(F)F)cc1)C2,1.15,1.66
O=C(c1ccc(C(=O)N2CCC(N3CCCC3)CC2)c(Nc2ccccc2)c1)N1CCC(N2CCCC2)CC1,0.924,0.857
OCCOc1ccc(/C(=C(/CCCl)c2ccccc2)c2ccccc2)cc1 [Ospemifene],0.854,0.735
Cc1cc(Nc2ncc(Cl)c(Nc3ccccc3S(=O)(=O)C(C)C)n2)c(OC(C)C)cc1C1CCNCC1,0.376,0.0286
Cc1ccc(C(=O)Nc2ccc(CN3CCN(C)CC3)c(C(F)(F)F)c2)cc1C#Cc1cnc2cccnn12,0.67,0.106
COc1ccc(C2=N[C@H](c3ccc(Cl)cc3)[C@H](c3ccc(Cl)cc3)N2C(=O)N2CCNC(=O)C2)c(OC(C)C)c1 [Nutlin-3b],0.806,0.737
CN(CC(=O)N(Cc1ccc(C2CCCCC2)cc1)c1ccc(C(=O)O)cc1)S(=O)(=O)c1c(F)c(F)c(F)c(F)c1F,0.662,0.0586
CN1CCN(C2CCN(C(=O)Nc3cc(Oc4ccc(NC(=O)C5(C(=O)Nc6ccc(F)cc6)CC5)c(F)c4)ccn3)CC2)CC1 [Golvatinib (E7050)],0.92,0.485
